# Data published in PubChem BioAssay (NCI).
# The panel holds about 79,000 compounds, 15% with a hit somewhere; the sample as a whole holds those more often. Unmarked numbers belong to inactive results. Activity calls are given as the source filed them. Cut-off read from the data, not from the text of the source: active = growth inhibition above about 70%; inactive = the rest.
# Tests used:
# [1] = NCI Yeast Anticancer Drug Screen. Data for the rad52 strain (AID 147);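 note: 0% = growth of vehicle-treated control cultures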; conditions: S. cerevisiae rad52 mutant growth inhibition, active compounds read high
# Procedure, shortened: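 Yeast strain carrying a DNA damage repair alteration was exposed to test compounds. Growth inhibition was measured relative to vehicle-treated controls.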
# [2] = NCI Yeast Anticancer Drug Screen. Data for the wt1 strain (AID 149);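 note: 0% = growth of vehicle-treated wt1 cultures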; conditions: S. cerevisiae wt1 strain (SPY 50644) growth inhibition, active compounds read high
# Procedure, shortened: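 Measured: growth of wt1 yeast under compound versus vehicle treatment, reported as inhibition.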
# [3] = NCI Yeast Anticancer Drug Screen. Data for the rad50EPP+ strain (AID 151);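 note: 0% = growth of vehicle-treated control cultures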; conditions: S. cerevisiae rad50 mutant strain, active compounds read high
# Procedure, shortened: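 Yeast strain carrying rad50 alteration (rad50EPP+) exposed to compounds; growth inhibition measured relative to vehicle-treated controls.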
# [4] = NCI Yeast Anticancer Drug Screen. Data for the mgt1 strain (AID 153); conditions: S. cerevisiae mgt1 mutant growth inhibition, active compounds read high
# Procedure, shortened: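 Yeast mgt1 strain (DNA repair/cell-cycle alteration panel) exposed to compounds; growth inhibition measured relative to vehicle-treated controls.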
# [5] = NCI Yeast Anticancer Drug Screen. Data for the rad50 strain (AID 155);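 note: 0% = growth of vehicle-only cultures of the same strain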; conditions: S. cerevisiae rad50 strain growth inhibition, active compounds read high
# Procedure, shortened: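 Growth of the mutant yeast was measured after compound exposure and referenced to vehicle-treated cultures.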
# [6] = NCI Yeast Anticancer Drug Screen. Data for the mec2-1 strain (AID 157); conditions: S. cerevisiae mec2-1 strain, active compounds read high
# Procedure, shortened: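 mec2-1 yeast strain, carrying an alteration in DNA damage repair or cell cycle control, was exposed to compounds; growth inhibition was measured relative to vehicle-treated controls.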
# [7] = NCI Yeast Anticancer Drug Screen. Data for the rad14 strain (AID 159);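 note: 0% = growth of vehicle-treated control cultures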; conditions: S. cerevisiae rad14 strain growth inhibition, active compounds read high
# Procedure, shortened: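 Here, inhibition of yeast growth was measured after compound exposure, using a strain with a genetic defect in DNA damage repair and vehicle-treated cultures as the reference.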
# [8] = NCI Yeast Anticancer Drug Screen. Data for the sgs1 mgt1 strain (AID 161);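 note: 0% = growth of cultures given vehicle only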; conditions: S. cerevisiae sgs1 mgt1 strain, active compounds read high
# Procedure, shortened: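 This yeast growth screen uses a strain with defined DNA-repair lesions; compound-treated growth is compared with vehicle-treated growth.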
# [9] = NCI Yeast Anticancer Drug Screen. Data for the CLN2oe strain (AID 163);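 note: 0% = growth of vehicle-only control cultures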; conditions: S. cerevisiae CLN2oe strain, active compounds read high
# Procedure, shortened: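 Yeast cells carrying a defined cell-cycle control alteration were exposed to test compounds. Growth inhibition was scored against vehicle-treated control cultures.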
# [10] = NCI Yeast Anticancer Drug Screen. Data for the cln2 rad14 strain (AID 165);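 note: 0% = growth equal to vehicle treated cultures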; conditions: S. cerevisiae cln2 rad14 strain, active compounds read high
# Procedure, shortened: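 Yeast carrying cln2 and rad14 alterations (cell cycle control and DNA damage repair) were exposed to compounds. Growth inhibition was measured against vehicle-treated controls.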
# [11] = NCI Yeast Anticancer Drug Screen. Data for the bub3 strain (AID 167); conditions: S. cerevisiae bub3 mutant strain, active compounds read high
# Procedure, shortened: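 Whole-cell yeast assay. The mutant strain was incubated with compounds, and growth inhibition was determined by comparison with vehicle-treated cells.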
# [12] = NCI Yeast Anticancer Drug Screen. Data for the wt2 strain (AID 169);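 note: 0% = growth of vehicle-treated yeast cultures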; conditions: S. cerevisiae wt2 strain growth inhibition, active compounds read high
# Procedure, shortened: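 Yeast cells were exposed to test compounds, and growth inhibition was measured relative to vehicle-treated controls.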
# [13] = NCI Yeast Anticancer Drug Screen. Data for the mlh1 strain (AID 171);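 note: 0% = growth of vehicle-treated control cultures of the same strain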; conditions: S. cerevisiae mlh1 strain growth inhibition, active compounds read high
# Procedure, shortened: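 Yeast carrying a defined genetic alteration in DNA damage repair or cell cycle control were exposed to test compounds. Growth inhibition was measured relative to vehicle-treated controls.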
# [14] = NCI Yeast Anticancer Drug Screen. Data for the sgs1 strain (AID 173);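 note: 0% = growth of vehicle-only control cultures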; conditions: S. cerevisiae sgs1 mutant, active compounds read high
# Procedure, shortened: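 Yeast mutant strains carrying defined defects in DNA damage repair or cell cycle control were exposed to test compounds. Growth inhibition was scored against vehicle-treated controls.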
# [15] = NCI Yeast Anticancer Drug Screen. Data for the mlh1 rad18 strain (AID 175); conditions: S. cerevisiae mlh1 rad18 strain growth inhibition, active compounds read high
# Procedure, shortened: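 Growth inhibition of the yeast strain was measured after compound exposure and expressed relative to vehicle-treated controls. The strain carries defined defects in DNA damage repair.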
# [16] = NCI Yeast Anticancer Drug Screen. Data for the rad18 strain (AID 177); conditions: S. cerevisiae rad18 mutant growth inhibition, active compounds read high
# Procedure, shortened: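 Yeast carrying a defined DNA damage repair alteration were exposed to compounds. Growth inhibition was expressed relative to vehicle-treated controls.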
# [17] = at 5.0 µM (retest, dose inferred, filed as 0.5)
# [18] = at 50.0 µM (retest, dose inferred, filed as 5.0)
structure (smiles),measurement,setting,value
OC(c1ccc(F)cc1)(c1ccc(F)cc1)C1CC1,growth inhibition,[1]; at 1.2 µM,-39%
same,growth inhibition,[1]; at 3.7 µM,-58%
same,growth inhibition,[1]; at 11.0 µM,-47%
same,growth inhibition,[1]; at 33.0 µM,12%
same,growth inhibition,[1]; at 100.0 µM,76% (active)
same,growth inhibition,[2]; at 1.2 µM,-38%
same,growth inhibition,[2]; at 3.7 µM,-33%
same,growth inhibition,[2]; at 11.0 µM,-36%
same,growth inhibition,[2]; at 33.0 µM,-27%
same,growth inhibition,[2]; at 100.0 µM,90% (active)
same,growth inhibition,[3]; at 1.2 µM,-10%
same,growth inhibition,[3]; at 3.7 µM,-17%
same,growth inhibition,[3]; at 11.0 µM,-35%
same,growth inhibition,[3]; at 33.0 µM,-26%
same,growth inhibition,[3]; at 100.0 µM,11%
same,growth inhibition,[4]; at 1.2 µM,-36%
same,growth inhibition,[4]; at 3.7 µM,-47%
same,growth inhibition,[4]; at 11.0 µM,-47%
same,growth inhibition,[4]; at 33.0 µM,-51%
same,growth inhibition,[4]; at 100.0 µM,20%
same,growth inhibition,[5]; at 1.2 µM,-31%
same,growth inhibition,[5]; at 3.7 µM,-32%
same,growth inhibition,[5]; [17],59%
same,growth inhibition,[5]; at 11.0 µM,-26%
same,growth inhibition,[5]; at 33.0 µM,32%
same,growth inhibition,[5]; [18],99% (active)
same,growth inhibition,[5]; at 50.0 µM,62.9%
same,growth inhibition,[5]; at 100.0 µM,94% (active)
same,growth inhibition,[6]; at 1.2 µM,-87%
same,growth inhibition,[6]; at 3.7 µM,-42%
same,growth inhibition,[6]; [17],68%
same,growth inhibition,[6]; at 11.0 µM,-67%
same,growth inhibition,[6]; at 33.0 µM,-32%
same,growth inhibition,[6]; [18],100% (active)
same,growth inhibition,[6]; at 50.0 µM,40.1%
same,growth inhibition,[6]; at 100.0 µM,95% (active)
same,growth inhibition,[7]; at 1.2 µM,-18%
same,growth inhibition,[7]; at 3.7 µM,-18%
same,growth inhibition,[7]; at 11.0 µM,-7%
same,growth inhibition,[7]; at 33.0 µM,8%
same,growth inhibition,[7]; at 100.0 µM,97% (active)
same,growth inhibition,[8]; [17],-4%
same,growth inhibition,[8]; [18],77% (active)
same,growth inhibition,[8]; at 50.0 µM,51.4%
same,growth inhibition,[9]; at 1.2 µM,-16%
same,growth inhibition,[9]; at 3.7 µM,-3%
same,growth inhibition,[9]; at 11.0 µM,-9%
same,growth inhibition,[9]; at 33.0 µM,-8%
same,growth inhibition,[9]; at 100.0 µM,93% (active)
same,growth inhibition,[10]; [17],41%
same,growth inhibition,[10]; [18],73% (active)
same,growth inhibition,[10]; at 50.0 µM,28.9%
same,growth inhibition,[11]; at 1.2 µM,-32%
same,growth inhibition,[11]; at 3.7 µM,-27%
same,growth inhibition,[11]; [17],20%
same,growth inhibition,[11]; at 11.0 µM,-13%
same,growth inhibition,[11]; at 33.0 µM,-16%
same,growth inhibition,[11]; [18],81% (active)
same,growth inhibition,[11]; at 50.0 µM,64.8%
same,growth inhibition,[11]; at 100.0 µM,96% (active)
same,growth inhibition,[12]; at 1.2 µM,-25%
same,growth inhibition,[12]; at 3.7 µM,-25%
same,growth inhibition,[12]; at 11.0 µM,-5%
same,growth inhibition,[12]; at 33.0 µM,-28%
same,growth inhibition,[12]; at 100.0 µM,87% (active)
same,growth inhibition,[13]; at 1.2 µM,-39%
same,growth inhibition,[13]; at 3.7 µM,-64%
same,growth inhibition,[13]; at 11.0 µM,-66%
same,growth inhibition,[13]; at 33.0 µM,-42%
same,growth inhibition,[13]; at 100.0 µM,92% (active)
same,growth inhibition,[14]; at 1.2 µM,-62%
same,growth inhibition,[14]; at 3.7 µM,-43%
same,growth inhibition,[14]; at 11.0 µM,-52%
same,growth inhibition,[14]; at 33.0 µM,-42%
same,growth inhibition,[14]; at 100.0 µM,86% (active)
same,growth inhibition,[15]; [17],67%
same,growth inhibition,[15]; [18],100% (active)
same,growth inhibition,[15]; at 50.0 µM,64%
same,growth inhibition,[16]; at 1.2 µM,-8%
same,growth inhibition,[16]; at 3.7 µM,-11%
same,growth inhibition,[16]; at 11.0 µM,-21%
same,growth inhibition,[16]; at 33.0 µM,46%
same,growth inhibition,[16]; at 100.0 µM,95% (active)
